# PubChem BioAssay (Tox21)
# “And” between values parts separate entries of the source, which are not always exact repeats. Equal entries are not always repeated. Inconclusive results are not listed. More than one record can exist for a structure, and the calls need not agree. The source made the active and inactive calls. Calls come from the whole dose curve; as a rule, active = well fitted cell-killing curve with a large enough effect in the repeat runs; inconclusive = weak or mixed curves, or effect the other way; inactive = no such curve, though single readings can be large or run the other way.
# Assay: qHTS assay to identify small molecule antagonists of the thyroid receptor (TR) signaling pathway - cell viability counter screen (AID 743064); note: nearly all actives have a fitted effect of over 50% in size
# Conditions: GH3.TRE-Luc viability, CellTiter-Fluor, 24 h; series mostly up to 70.3 µM; activity change, negative = cytotoxic: at the top concentration
# How it was run: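 Compounds were tested on GH3.TRE-Luc cells in the presence of T3 at 1 nM final. Following 23.5 h at 37 °C, cell viability was quantified by CellTiter-Fluor.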
# % is set by controls: 0 for no effect and ±100 for the full control effect; potency is the fitted concentration of half-maximal effect.
Structure (SMILES),Potency,"activity change, negative = cytotoxic"
CC1(C)C[C@@H]1C(=O)N/C(=C\CCCCSC[C@H](N)C(=O)O)C(=O)O,inactive,–
Cc1cc(-c2ccc(N=Nc3ccc4c(S(=O)(=O)O)cc(S(=O)(=O)O)c(N)c4c3O)c(C)c2)ccc1N=Nc1ccc2c(S(=O)(=O)O)cc(S(=O)(=O)O)c(N)c2c1O,–,-24.9% (inactive)
Clc1nc(C(Cl)(Cl)Cl)c(Cl)c(Cl)c1Cl,21.7 µM (active),–
O=C1c2ccccc2C(=O)C1c1ccc(F)cc1,–,15.4% (inactive)
CC(=O)OCC(=O)[C@@]1(O)CC[C@H]2[C@@H]3C[C@H](C)C4=CC(=O)C=C[C@]4(C)[C@H]3[C@@H](O)C[C@@]21C,–,-11.5% (inactive)
CC(C)c1ccc2sc3ccccc3c(=O)c2c1,–,1.39% (inactive)
CC(=O)Oc1cc(C(F)(F)F)ccc1C(=O)O,–,29.4% [at 32.5 µM] (inactive)
N[C@H](C(=O)O)[C@@H]1CC(Cl)=NO1,5.96 µM (active),–
NCc1cccc(C2CCN(C(=O)c3ccc(C#Cc4ccccc4F)o3)CC2)c1,7.7 µM (active),–
CC1CCCCN1CCCOC(=O)c1ccccc1 (stereo not drawn),–,-2.52% (inactive)
O=C1CCC(c2ccc(-n3ccnc3)cc2)=NN1,–,23% (inactive)
COc1cc(/C=C/C(=O)CC(=O)/C=C/c2ccc(O)c(OC)c2)ccc1O,23.7 µM (active) and inactive and 13.8 µM (active),–
CSCC[C@H](NC(=O)[C@H](Cc1ccc(OS(=O)(=O)O)cc1)NC(=O)[C@@H](N)CC(=O)O)C(=O)NCC(=O)N[C@@H](Cc1c[nH]c2ccccc12)C(=O)N[C@@H](CCSC)C(=O)N[C@@H](CC(=O)O)C(=O)N[C@@H](Cc1ccccc1)C(N)=O,inactive,–
